Test results from PubChem BioAssay AID1159580 (chemical genetic matrix, 2015).
The campaign covered roughly 5,500 compounds. About 2,000 (36%) were called active. Another 18% or so got no clear call; they are omitted. No stated cut-off is given here; in the data, active means normalized growth mostly below about 0.91 (no sharp cut-off); inconclusive means no clear call, values can overlap the other calls; inactive means mostly above about 0.92. The list shows a part of the results.

Assay: chemical genetic growth profiling, strain panel (AID 1159580);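 further: tested at 20 µM; growth read once vehicle control cultures reached saturation at 30 °C; 1 = growth at the plate median or of vehicle wells; lower values mean less growth of the strain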
Conditions: growth OD

Measured: normalized growth

NS(=O)(=O)c1cc2c(cc1Cl)NC(C(Cl)Cl)NS2(=O)=O (stereo not drawn)
inactive: S. cerevisiae deletion strains, locus YKL009W, strain mrt4, active compounds read low 1.02 | S. cerevisiae deletion strains, locus YKL068W, active compounds read low 1 | S. cerevisiae deletion strains, locus YKL085W, strain MDH1 (second series), active compounds read low 1.01 | S. cerevisiae deletion strains, locus YKL085W, strain MDH1, active compounds read low 1.01 | S. cerevisiae deletion strains, locus YKL160W, strain elf1, active compounds read low 1 | S. cerevisiae deletion strains, locus YKL190W, strain CNB1, active compounds read low 1.02 | S. cerevisiae deletion strains, locus YKR001C, strain vps1, active compounds read low 1.03 | S. cerevisiae deletion strains, locus YKR026C, strain gcn3, active compounds read low 0.99 | S. cerevisiae deletion strains, locus YKR091W, strain srl3, active compounds read low 0.97 | S. cerevisiae deletion strains, locus YLL001W, strain dnm1, active compounds read low 1.01 | S. cerevisiae deletion strains, locus YLL026W, active compounds read low 0.991 | S. cerevisiae deletion strains, locus YLL041C, strain sdh2, active compounds read low 0.988 | S. cerevisiae deletion strains, locus YLR027C, strain aat2, active compounds read low 0.985 | S. cerevisiae deletion strains, locus YLR039C, strain RIC1, active compounds read low 1.06 | S. cerevisiae deletion strains, locus YLR058C, strain SHM2, active compounds read low 1.02 | S. cerevisiae deletion strains, locus YLR102C, strain apc9, active compounds read low 1.01 | S. cerevisiae deletion strains, locus YLR113W, strain HOG1, active compounds read low 0.996 | S. cerevisiae deletion strains, locus YLR221C, strain rsa3, active compounds read low 0.949 | S. cerevisiae deletion strains, locus YLR258W, strain gsy2, active compounds read low 0.977 | S. cerevisiae deletion strains, locus YLR262C, strain YPT6 (second series), active compounds read low 0.999 | S. cerevisiae deletion strains, locus YLR262C, strain YPT6, active compounds read low 1.05 | S. cerevisiae deletion strains, locus YLR268W, strain sec22, active compounds read low 1.04 | S. cerevisiae deletion strains, locus YLR320W, strain mms22, active compounds read low 0.972 | S. cerevisiae deletion strains, locus YLR330W, strain CHS5, active compounds read low 1 | S. cerevisiae deletion strains, locus YLR342W, strain FKS1 (second series), active compounds read low 1.02 | S. cerevisiae deletion strains, locus YLR342W, strain FKS1, active compounds read low 0.993 | S. cerevisiae deletion strains, locus YLR357W, strain rsc2, active compounds read low 0.956 | S. cerevisiae deletion strains, locus YLR370C, strain arc18, active compounds read low 0.985 | S. cerevisiae deletion strains, locus YLR371W, strain rom2, active compounds read low 1.02 | S. cerevisiae deletion strains, locus YLR384C, strain iki3, active compounds read low 0.973 | S. cerevisiae deletion strains, locus YLR418C, strain cdc73, active compounds read low 1.05 | S. cerevisiae deletion strains, locus YML016C, strain PPZ1, active compounds read low 1 | S. cerevisiae deletion strains, locus YML032C, strain rad52, active compounds read low 1.02 | S. cerevisiae deletion strains, locus YML120C, strain ndi1, active compounds read low 0.986 | S. cerevisiae deletion strains, locus YML124C, strain tub3, active compounds read low 1.02 | S. cerevisiae deletion strains, locus YMR058W, strain fet3, active compounds read low 0.982 | S. cerevisiae deletion strains, locus YMR078C, strain ctf18, active compounds read low 1.02 | S. cerevisiae deletion strains, locus YMR125W, strain sto1, active compounds read low 0.966 | S. cerevisiae deletion strains, locus YMR129W, active compounds read low 0.97 | S. cerevisiae deletion strains, locus YMR205C, strain PFK2, active compounds read low 0.994 | S. cerevisiae deletion strains, locus YMR223W, strain ubp8, active compounds read low 1.01 | S. cerevisiae deletion strains, locus YMR231W, strain pep5, active compounds read low 0.971 | S. cerevisiae deletion strains, locus YMR263W, strain SAP30, active compounds read low 1.01 | S. cerevisiae deletion strains, locus YMR307W, strain GAS1, active compounds read low 1 | S. cerevisiae deletion strains, locus YNL067W, strain RPL9B, active compounds read low 1.01 | S. cerevisiae deletion strains, locus YNL071W, strain lat1, active compounds read low 0.981 | S. cerevisiae deletion strains, locus YNL183C, strain NPR1, active compounds read low 0.943 | S. cerevisiae deletion strains, locus YNL209W, strain ssb2, active compounds read low 0.997 | S. cerevisiae deletion strains, locus YNL233W, strain BNI4, active compounds read low 1.01 | S. cerevisiae deletion strains, locus YNL248C, strain rpa49, active compounds read low 0.935 | S. cerevisiae deletion strains, locus YNL250W, strain rad50, active compounds read low 1.02 | S. cerevisiae deletion strains, locus YNL271C, strain bni1, active compounds read low 1.01 | S. cerevisiae deletion strains, locus YNL298W, strain CLA4, active compounds read low 1.01 | S. cerevisiae deletion strains, locus YNL307C, strain MCK1, active compounds read low 1.03 | S. cerevisiae deletion strains, locus YNL322C, strain KRE1 (second series), active compounds read low 0.968 | S. cerevisiae deletion strains, locus YNR049C, strain mso1, active compounds read low 0.971 | S. cerevisiae deletion strains, locus YNR052C, strain pop2, active compounds read low 1.01 | S. cerevisiae deletion strains, locus YOL006C, strain TOP1, active compounds read low 1.02 | S. cerevisiae deletion strains, locus YOL012C, strain htz1 0.822 | S. cerevisiae deletion strains, locus YOL147C, strain pex11, active compounds read low 1.01 | S. cerevisiae deletion strains, locus YOR001W, strain rrp6, active compounds read low 0.978 | S. cerevisiae deletion strains, locus YOR061W, strain CKA2, active compounds read low 1 | S. cerevisiae deletion strains, locus YOR069W, strain VPS5, active compounds read low 1.01 | S. cerevisiae deletion strains, locus YOR070C, strain gyp1, active compounds read low 0.983 | S. cerevisiae deletion strains, locus YOR080W, strain dia2, active compounds read low 0.984 | S. cerevisiae deletion strains, locus YOR083W, strain WHI5, active compounds read low 0.982 | S. cerevisiae deletion strains, locus YOR106W, strain vam3, active compounds read low 1.01 | S. cerevisiae deletion strains, locus YOR136W, strain idh2, active compounds read low 1.01 | S. cerevisiae deletion strains, locus YOR144C, strain elg1, active compounds read low 1 | S. cerevisiae deletion strains, locus YOR184W, strain ser1, active compounds read low 1.02 | S. cerevisiae deletion strains, locus YOR231W, strain MKK1, active compounds read low 0.98 | S. cerevisiae deletion strains, locus YOR265W, strain rbl2, active compounds read low 0.981 | S. cerevisiae deletion strains, locus YOR270C, strain vph1, active compounds read low 0.967 | S. cerevisiae deletion strains, locus YOR290C, strain snf2, active compounds read low 0.945 | S. cerevisiae deletion strains, locus YOR316C, strain cot1, active compounds read low 1.01 | S. cerevisiae deletion strains, locus YPL051W, strain arl3, active compounds read low 0.991 | S. cerevisiae deletion strains, locus YPL055C, strain LGE1, active compounds read low 1.02 | S. cerevisiae deletion strains, locus YPL078C, strain atp4, active compounds read low 1 | S. cerevisiae deletion strains, locus YPL106C, strain sse1, active compounds read low 0.96 | S. cerevisiae deletion strains, locus YPL240C, strain hsp82, active compounds read low 0.983 | S. cerevisiae deletion strains, locus YPL241C, strain CIN2, active compounds read low 1.01 | S. cerevisiae deletion strains, locus YPL256C, strain CLN2, active compounds read low 0.969 | S. cerevisiae deletion strains, locus YPR119W, strain clb2, active compounds read low 1 | S. cerevisiae deletion strains, locus YPR141C, strain kar3, active compounds read low 1.02 | S. cerevisiae deletion strains, locus YPR163C, strain tif3, active compounds read low 1.02 | S. cerevisiae deletion strains, locus YPR167C, strain met16, active compounds read low 1.01 | S. cerevisiae deletion strains, strain wtn01, active compounds read low 1.03 | S. cerevisiae strains, strain wild type, active compounds read low 1
